Bioassay records (PubChem BioAssay)
Only some compounds are listed: those with a hit (about 12% of all), similar ones and a draw of the others.
Sfp inh = Sfp phosphopantetheinyl transferase inhibition; Q9F4F7; Biochemical Sfp PPTase activity, qHTS; Potency, µM, inactives show largest response in the series, negative = inhibition, hits mostly inhibitors; 310,000 compounds, 3.5% hits;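 further: the enzyme is Sfp with the accession as filed and its product quenches rhodamine fluorescence; 0% = enzyme reaction without inhibitor and -100% = no enzyme wells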
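Step 1, compound plus 15 nM Sfp-PPTase, 15 min, room temperature. Step 2, add rhodamine-CoA (5 uM) and BHQ-2-YbbR (12.5 uM). Step 3, read 525/598 nm fluorescence at 0 and 30 min.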
JMJD2A Tudor = blocks the human JMJD2A Tudor domain; Potency, µM (doses to about 114 µM), for inactives: top-dose activity change, negative = inhibition, hits mostly inhibitors; AID 504339; O75164; 390,000 compounds, 4.4% hits; AlphaScreen JMJD2A-Tudor / H3K4me3 peptide binding; further: on the % scale 0 is the no-effect control and ±100 the full control effect; nearly all actives have a fitted effect of over 50% in size
G9a block = inhibitors of human histone lysine methyltransferase G9a. Q96KQ7. G9a H3K9 monomethylation, AlphaScreen, 2 h. Potency, µM (top dose mostly 102 µM), for the others: top-dose activity, negative = inhibition, actives largely listed as inhibitors. 350,000 compounds, 8.8% hits. AID 504332; further: on the % scale 0 is the no-effect control and ±100 the full control effect; nearly all actives have a fitted effect of over 75% in size
Target sequence (Q96KQ7 913-1193 limits assumed): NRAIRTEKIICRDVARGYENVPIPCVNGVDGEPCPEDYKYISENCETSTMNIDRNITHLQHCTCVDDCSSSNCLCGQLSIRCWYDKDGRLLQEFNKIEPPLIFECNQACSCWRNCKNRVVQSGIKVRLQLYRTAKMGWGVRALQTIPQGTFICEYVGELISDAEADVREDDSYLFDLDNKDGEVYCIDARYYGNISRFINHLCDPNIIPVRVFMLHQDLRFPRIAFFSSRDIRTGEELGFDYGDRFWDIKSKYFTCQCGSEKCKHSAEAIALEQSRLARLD
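G9a (20 nM) preincubated 15 min RT with compounds, then 500 nM biotinylated H3K9 peptide and 20 uM SAM added; 2 h RT reaction. Monomethyl-H3K9 product detected by AlphaScreen with anti-H3K9me1 antibody, streptavidin donor and anti-rabbit IgG acceptor beads.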
HP1b chromo inh = blocks HP1-beta chromodomain binding to methylated histone tails; 390,000 compounds, 0.56% hits; AlphaScreen HP1-beta / biotin-H3K9me3 peptide binding; Potency, µM (series often up to 114 µM), for the others: at the top dose activity change, negative = inhibition, actives largely listed as inhibitors; further: nearly all actives have a fitted effect of over 70% in size
Target sequence (P83916 whole entry, looked up): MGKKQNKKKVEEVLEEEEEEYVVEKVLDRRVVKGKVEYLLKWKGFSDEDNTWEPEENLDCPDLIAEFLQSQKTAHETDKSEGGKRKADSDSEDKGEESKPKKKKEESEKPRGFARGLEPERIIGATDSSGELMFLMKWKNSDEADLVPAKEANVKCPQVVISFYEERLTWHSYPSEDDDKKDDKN
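HP1-beta protein (50 nM final) preincubated 30 min at room temperature with biotinylated H3(1-18)K9me3 peptide (50 nM) in PBS pH 7.4, 0.01% Tween-20, then compound added for 30 min. AlphaScreen streptavidin donor/nickel chelate acceptor beads (10 ug/mL final), 30 min dark, luminescence read.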
BAZ2B inh = BAZ2B (human) inhibition; Potency, µM (titrated, usually from 114 µM), without a hit: at the highest dose activity change, negative = inhibition, hits mostly inhibitors; AID 504333; 360,000 compounds, 4.4% hits; AlphaScreen BAZ2B-H3K14Ac peptide displacement; further: on the % scale 0 is the no-effect control and ±100 the full control effect; nearly all actives have a fitted effect of over 60% in size
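In this displacement format the biotinylated H3(5-23) peptide acetylated at Lys14 serves as ligand at 50 nM, with BAZ2B at 50 nM in PBS pH 7.4 containing 0.01% Tween-20. Donor and acceptor beads are 10 ug/mL final.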
The depositor's hits bear a star; ! = not confirmed by another sample; [ ] = remark or other dose. The call rests on the fitted dose curve; in most records, active means well fitted curve in the direction sought with a large enough effect; inconclusive means small, poorly fitted or top-dose-only effect, or another doubt; inactive means no such curve, though single readings can be large; an effect the other way counts as inactive or inconclusive. Potency means the concentration at half of the fitted maximal effect.

Screening Cc1cc(/C=C2/C(=O)NC(=O)N(Cc3ccco3)C2=O)c(C)n1-c1ccccc1O returned Sfp inh 6%, JMJD2A Tudor inconclusive, HP1b chromo inh -8% and BAZ2B inh 35µM*.
Screening Cc1cc2c(C(C)C)c(O)c(O)c(C=O)c2c(O)c1-c1c(C)cc2c(C(C)C)c(O)c(O)c(C=O)c2c1O returned Sfp inh 89µM*!, G9a block 9.5µM* and BAZ2B inh 16µM*.
COc1ccc(Oc2c(C)oc3cc(OC(=O)N(C)C)ccc3c2=O)cc1 was read as Sfp inh 13%, JMJD2A Tudor -15%, G9a block -11%[2.33 µM], HP1b chromo inh 13% and BAZ2B inh 1%.
`Cc1ccc(CN2CCSc3ccc(C(=O)N4CCC5(CC4)OCCO5)cc32)cc1` gave Sfp inh -9%, JMJD2A Tudor inconclusive, G9a block 50µM*, HP1b chromo inh 11% and BAZ2B inh -38%[57.1 µM].
`COc1ccc(OC)c(NC(=O)N2C[C@H]3C[C@@H](C2)c2cccc(=O)n2C3)c1` gave Sfp inh 7%, JMJD2A Tudor 5%, G9a block 23%, HP1b chromo inh 32% and BAZ2B inh -4%.
For CC(C)C[C@H]1C(=O)N2CCCC2[C@]2(O)O[C@](NC(=O)[C@@H]3C=C4c5cccc6[nH]c(Br)c(c56)C[C@H]4N(C)C3)(C(C)C)C(=O)N12 (some centres undefined) the results were Sfp inh 45µM* and G9a block 22µM*.
`O=C1NC(=S)NC(=O)C1=Cc1c(Cl)cccc1Cl` gave JMJD2A Tudor -12% and HP1b chromo inh 4%[57 µM].
Screening C[C@@H]1O[C@H](O[C@H]2C[C@@H](O)[C@@]3(CO)[C@H]4[C@@H](O)C[C@]5(C)[C@@H](C6=CC(=O)OC6)CC[C@]5(O)[C@H]4CC[C@]3(O)C2)[C@@H](O)[C@H](O)[C@@H]1O returned Sfp inh 15% and G9a block 24%[21.5 µM].
O=C1NC(=O)C(CCc2ccncc2)(CCc2ccncc2)C(=O)N1CCc1ccccc1 was read as Sfp inh -8%, JMJD2A Tudor -11%, HP1b chromo inh 5% and BAZ2B inh -5%.
For Cc1nc(C(=O)O)nn1-c1ccc([N+](=O)[O-])cc1 the results were Sfp inh 21%, JMJD2A Tudor 5%, G9a block 50µM*, HP1b chromo inh 19% and BAZ2B inh inconclusive.
Screening Cc1ccc2c(c1Cl)NC(C(=O)O)C1CC(Sc3ccccc3[N+](=O)[O-])C(Cl)C21 (centres undefined) returned Sfp inh inconclusive, JMJD2A Tudor 56µM*, HP1b chromo inh inconclusive and BAZ2B inh 14µM*.
c1ccc(N2CC3(CCNCC3)C2)cc1 was read as Sfp inh -25% and G9a block -3%[12.7 µM].
COc1ccc(CN2CCCC(C(=O)c3ccccc3SC)C2)cc1O (centres undefined) was read as Sfp inh 6%, JMJD2A Tudor -26%, G9a block -17%, HP1b chromo inh 3% and BAZ2B inh inconclusive.
Screening NC[C@@H]1O[C@H](O[C@H]2[C@@H](O)[C@H](O[C@@H]3[C@@H](O)[C@H](N)C[C@H](N)[C@H]3O[C@H]3O[C@H](CO)[C@@H](O)[C@H](O)[C@H]3N)O[C@@H]2CO)[C@H](N)[C@@H](O)[C@@H]1O returned Sfp inh 22%, G9a block 9%[59 µM] and BAZ2B inh 3%.
Screening O=C(c1ccc2c(c1)ncn2-c1ccc(F)cc1F)N1CCC2(CC1)OCCO2 returned Sfp inh 5%, JMJD2A Tudor -14%, G9a block 5%, HP1b chromo inh 9% and BAZ2B inh -2%.
For CCOC(=O)c1sc(=NC(=O)c2ccc(C)c(C)c2)n(C)c1C the results were Sfp inh 19%, JMJD2A Tudor 20µM*, G9a block 11%[59 µM], HP1b chromo inh -10% and BAZ2B inh -5%.
For CN1CCC(c2c[nH]c3ccc(O)cc23)CC1 the results were Sfp inh 21%, JMJD2A Tudor -16%, G9a block 13µM*! and HP1b chromo inh 38%.
`Cc1ccc2c(c1)C1C[N+](C)(CC(=O)c3ccc(Cl)cc3Cl)CCC1N2C(=O)c1ccc(F)cc1` (centres undefined) gave JMJD2A Tudor 16µM* and HP1b chromo inh inconclusive.
COc1ccc(N2CCN(C(CNC(=O)Oc3ccccc3)c3cccnc3)CC2)cc1 (centres undefined) was read as Sfp inh 14%, JMJD2A Tudor inconclusive, G9a block inconclusive, HP1b chromo inh -7% and BAZ2B inh inconclusive.
For C=CCN1CC[C@]23c4c5ccc(O)c4O[C@H]2/C(=N/NC(=O)c2ccccc2)CC[C@@]3(O)[C@H]1C5 the results were Sfp inh 1%, JMJD2A Tudor -16%, G9a block 35µM* and HP1b chromo inh 31%.
Screening O=C1NC(=O)N(c2ccc(F)cc2)C(=O)/C1=C/c1ccsc1 returned Sfp inh inconclusive, JMJD2A Tudor -11%, G9a block 14µM*, HP1b chromo inh 54% and BAZ2B inh -13%.
Screening O=C1NC(=O)C2=Cc3ccc(O)cc3OC2(O)N1 (centres undefined) returned Sfp inh -5%, G9a block inconclusive and BAZ2B inh 1%.
`CN(C)c1ccc(P(=O)(OC2CCCCC2)C(Nc2ccccc2)c2cccnc2)cc1` (centres undefined) gave Sfp inh -7%, JMJD2A Tudor -21%, HP1b chromo inh -17% and BAZ2B inh 40µM*.
C[C@]1(C(=O)O)CCC[C@]2(C)c3cc(O)ccc3CC[C@@H]12 was read as Sfp inh 12%.
`CCOC(=O)c1c(C)n(Cc2ccc(F)cc2)c2ccc(O)cc12` gave Sfp inh 22µM*, JMJD2A Tudor inconclusive, G9a block -18%[12.7 µM], HP1b chromo inh -2% and BAZ2B inh -32%.
`Cn1c(O)c(/C=N/N2CCOCC2)c(=O)n(-c2ccccc2)c1=S` gave Sfp inh -8%, JMJD2A Tudor -24%, G9a block -39%, HP1b chromo inh 16% and BAZ2B inh -17%.
Screening CC1CCCC(NC(=O)COC(=O)Cc2ccccc2)C1C (centres undefined) returned Sfp inh 10%, JMJD2A Tudor -5%, G9a block 7%, HP1b chromo inh 27% and BAZ2B inh 6%.
Screening CC(=O)CCC(C)=O returned JMJD2A Tudor -16%, G9a block 2%[0.501 µM], HP1b chromo inh 36% and BAZ2B inh -1%.
O=C(NN1C(=O)C2C3C=CC(C4CC34)C2C1=O)c1cccc(Br)c1 (centres undefined) was read as Sfp inh 6%, JMJD2A Tudor -16%, G9a block inconclusive, HP1b chromo inh 33% and BAZ2B inh 1%.
